# Source: PubChem BioAssay (NCI)
# Compounds without any hit were thinned out: in the full panel of roughly 79,000, 15% have a hit. Unmarked numbers belong to inactive results. Active and inactive are the calls of the source. Rule as the data show it: active = growth inhibition above about 70%; inactive = the rest.
# Experiments:
# [1] = NCI Yeast Anticancer Drug Screen. Data for the rad52 strain (AID 147);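 also: 0% = growth of vehicle-treated control cultures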; conditions: S. cerevisiae rad52 mutant growth inhibition, active compounds read high
# Summary of the method: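 Measured: yeast growth inhibition. System: strain with a defined DNA damage repair alteration. Reference: vehicle-treated control cultures.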
# [2] = NCI Yeast Anticancer Drug Screen. Data for the wt1 strain (AID 149);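 also: 0% = growth of vehicle-treated wt1 cultures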; conditions: S. cerevisiae wt1 strain (SPY 50644) growth inhibition, active compounds read high
# Summary of the method: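 The wt1 strain was treated with compounds, and growth was compared with vehicle-treated cultures to give inhibition.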
# [3] = NCI Yeast Anticancer Drug Screen. Data for the rad50EPP+ strain (AID 151);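 also: 0% = growth of vehicle-treated control cultures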; conditions: S. cerevisiae rad50 mutant strain, active compounds read high
# Summary of the method: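 One strain with a rad50 alteration (rad50EPP+) was compound-treated, its growth then compared to that of vehicle controls.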
# [4] = NCI Yeast Anticancer Drug Screen. Data for the mgt1 strain (AID 153); conditions: S. cerevisiae mgt1 mutant growth inhibition, active compounds read high
# Summary of the method: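 After exposure of the mgt1 yeast mutant to compound, growth was measured and reported as inhibition compared with vehicle controls.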
# [5] = NCI Yeast Anticancer Drug Screen. Data for the rad50 strain (AID 155);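 also: 0% = growth of vehicle-only cultures of the same strain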; conditions: S. cerevisiae rad50 strain growth inhibition, active compounds read high
# Summary of the method: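 Cells are treated with compound, grown, and their growth is then scored against vehicle-only cultures of the same repair-deficient yeast strain.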
# [6] = NCI Yeast Anticancer Drug Screen. Data for the mec2-1 strain (AID 157); conditions: S. cerevisiae mec2-1 strain, active compounds read high
# Summary of the method: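 Test agents were screened against the mec2-1 yeast strain, with defined DNA repair or cell cycle alteration. Growth was scored as inhibition against vehicle-only controls.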
# [7] = NCI Yeast Anticancer Drug Screen. Data for the rad14 strain (AID 159);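 also: 0% = growth of vehicle-treated control cultures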; conditions: S. cerevisiae rad14 strain growth inhibition, active compounds read high
# Summary of the method: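 Readout: yeast growth inhibition, referenced to vehicle-only cultures. Strain bears a defined alteration in DNA damage repair.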
# [8] = NCI Yeast Anticancer Drug Screen. Data for the sgs1 mgt1 strain (AID 161);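 also: 0% = growth of cultures given vehicle only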; conditions: S. cerevisiae sgs1 mgt1 strain, active compounds read high
# Summary of the method: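 Mutant yeast exposed to compound; growth scored against vehicle-only wells.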
# [9] = NCI Yeast Anticancer Drug Screen. Data for the CLN2oe strain (AID 163);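 also: 0% = growth of vehicle-only control cultures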; conditions: S. cerevisiae CLN2oe strain, active compounds read high
# Summary of the method: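 Here, growth inhibition in a cell-cycle-altered yeast strain after compound exposure was quantified against vehicle control growth.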
# [10] = NCI Yeast Anticancer Drug Screen. Data for the cln2 rad14 strain (AID 165);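 also: 0% = growth equal to vehicle treated cultures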; conditions: S. cerevisiae cln2 rad14 strain, active compounds read high
# Summary of the method: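 Growth of compound-exposed yeast (cln2 rad14 genotype) measured and expressed as inhibition relative to vehicle.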
# [11] = NCI Yeast Anticancer Drug Screen. Data for the bub3 strain (AID 167); conditions: S. cerevisiae bub3 mutant strain, active compounds read high
# Summary of the method: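 Part of a panel of yeast mutants defective in DNA damage repair or cell cycle regulation. Each strain is grown with compound, and inhibition is calculated relative to solvent-treated cultures.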
# [12] = NCI Yeast Anticancer Drug Screen. Data for the wt2 strain (AID 169);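 also: 0% = growth of vehicle-treated yeast cultures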; conditions: S. cerevisiae wt2 strain growth inhibition, active compounds read high
# Summary of the method: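 Genetically defined yeast strains from a DNA-repair/cell-cycle panel were used. Compound-exposed yeast growth was measured, and the inhibition was calculated relative to vehicle treatment.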
# [13] = NCI Yeast Anticancer Drug Screen. Data for the mlh1 strain (AID 171);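 also: 0% = growth of vehicle-treated control cultures of the same strain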; conditions: S. cerevisiae mlh1 strain growth inhibition, active compounds read high
# Summary of the method: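 Here the genetically defined yeast mutant is grown with each compound, and the extent to which its growth falls below that of vehicle-exposed cells is reported.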
# [14] = NCI Yeast Anticancer Drug Screen. Data for the sgs1 strain (AID 173);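 also: 0% = growth of vehicle-only control cultures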; conditions: S. cerevisiae sgs1 mutant, active compounds read high
# Summary of the method: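 Relative growth inhibition, referenced to vehicle, was determined in a yeast strain with a defined alteration affecting DNA damage repair or cell cycle control after compound exposure.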
# [15] = NCI Yeast Anticancer Drug Screen. Data for the mlh1 rad18 strain (AID 175); conditions: S. cerevisiae mlh1 rad18 strain growth inhibition, active compounds read high
# Summary of the method: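 In this whole-cell yeast screen, a strain with altered DNA damage repair is challenged with compound, and its growth is measured against matched vehicle-treated controls.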
# [16] = NCI Yeast Anticancer Drug Screen. Data for the rad18 strain (AID 177); conditions: S. cerevisiae rad18 mutant growth inhibition, active compounds read high
# Summary of the method: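 Screen uses a yeast strain with a defined lesion in DNA damage repair; compound effect is read as loss of growth compared to untreated vehicle cultures.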
# [17] = at 5.0 µM (retest, dose inferred, filed as 0.5)
# [18] = at 50.0 µM (retest, dose inferred, filed as 5.0)
smiles,measurement,setting,value
CCN(CC)CCNc1ccc(C)c2sc3ccc(O)cc3c(=O)c12,growth inhibition,[1]; at 1.2 µM,60%
same,growth inhibition,[1]; at 3.7 µM,89% (active)
same,growth inhibition,[1]; at 11.0 µM,94% (active)
same,growth inhibition,[1]; at 33.0 µM,98% (active)
same,growth inhibition,[1]; at 100.0 µM,99% (active)
same,growth inhibition,[2]; at 1.2 µM,-7%
same,growth inhibition,[2]; at 3.7 µM,-10%
same,growth inhibition,[2]; at 11.0 µM,8%
same,growth inhibition,[2]; at 33.0 µM,79% (active)
same,growth inhibition,[2]; at 100.0 µM,99% (active)
same,growth inhibition,[3]; at 1.2 µM,37%
same,growth inhibition,[3]; at 3.7 µM,50%
same,growth inhibition,[3]; at 11.0 µM,78% (active)
same,growth inhibition,[3]; at 33.0 µM,84% (active)
same,growth inhibition,[3]; at 100.0 µM,98% (active)
same,growth inhibition,[4]; at 1.2 µM,7%
same,growth inhibition,[4]; at 3.7 µM,27%
same,growth inhibition,[4]; at 11.0 µM,23%
same,growth inhibition,[4]; at 33.0 µM,89% (active)
same,growth inhibition,[4]; at 100.0 µM,99% (active)
same,growth inhibition,[5]; at 1.2 µM,72% (active)
same,growth inhibition,[5]; at 3.7 µM,94% (active)
same,growth inhibition,[5]; [17],52%
same,growth inhibition,[5]; at 11.0 µM,96% (active)
same,growth inhibition,[5]; at 33.0 µM,98% (active)
same,growth inhibition,[5]; [18],98% (active)
same,growth inhibition,[5]; at 50.0 µM,90.3% (active)
same,growth inhibition,[5]; at 100.0 µM,99% (active)
same,growth inhibition,[6]; at 1.2 µM,-1%
same,growth inhibition,[6]; at 3.7 µM,17%
same,growth inhibition,[6]; [17],4%
same,growth inhibition,[6]; at 11.0 µM,36%
same,growth inhibition,[6]; at 33.0 µM,91% (active)
same,growth inhibition,[6]; [18],98% (active)
same,growth inhibition,[6]; at 50.0 µM,92% (active)
same,growth inhibition,[6]; at 100.0 µM,99% (active)
same,growth inhibition,[7]; at 1.2 µM,23%
same,growth inhibition,[7]; at 3.7 µM,29%
same,growth inhibition,[7]; at 11.0 µM,34%
same,growth inhibition,[7]; at 33.0 µM,93% (active)
same,growth inhibition,[7]; at 100.0 µM,99% (active)
same,growth inhibition,[8]; [17],9%
same,growth inhibition,[8]; [18],99% (active)
same,growth inhibition,[8]; at 50.0 µM,91.7% (active)
same,growth inhibition,[9]; at 1.2 µM,39%
same,growth inhibition,[9]; at 3.7 µM,33%
same,growth inhibition,[9]; at 11.0 µM,39%
same,growth inhibition,[9]; at 33.0 µM,94% (active)
same,growth inhibition,[9]; at 100.0 µM,99% (active)
same,growth inhibition,[10]; [17],12%
same,growth inhibition,[10]; [18],98% (active)
same,growth inhibition,[10]; at 50.0 µM,90.9% (active)
same,growth inhibition,[11]; at 1.2 µM,-1%
same,growth inhibition,[11]; at 3.7 µM,10%
same,growth inhibition,[11]; [17],-1%
same,growth inhibition,[11]; at 11.0 µM,16%
same,growth inhibition,[11]; at 33.0 µM,91% (active)
same,growth inhibition,[11]; [18],99% (active)
same,growth inhibition,[11]; at 50.0 µM,91.2% (active)
same,growth inhibition,[11]; at 100.0 µM,99% (active)
same,growth inhibition,[12]; at 1.2 µM,-20%
same,growth inhibition,[12]; at 3.7 µM,-18%
same,growth inhibition,[12]; at 11.0 µM,-17%
same,growth inhibition,[12]; at 33.0 µM,98% (active)
same,growth inhibition,[12]; at 100.0 µM,98% (active)
same,growth inhibition,[13]; at 1.2 µM,45%
same,growth inhibition,[13]; at 3.7 µM,43%
same,growth inhibition,[13]; at 11.0 µM,29%
same,growth inhibition,[13]; at 33.0 µM,86% (active)
same,growth inhibition,[13]; at 100.0 µM,99% (active)
same,growth inhibition,[14]; at 1.2 µM,23%
same,growth inhibition,[14]; at 3.7 µM,32%
same,growth inhibition,[14]; at 11.0 µM,43%
same,growth inhibition,[14]; at 33.0 µM,97% (active)
same,growth inhibition,[14]; at 100.0 µM,99% (active)
same,growth inhibition,[15]; [17],12%
same,growth inhibition,[15]; [18],99% (active)
same,growth inhibition,[15]; at 50.0 µM,91% (active)
same,growth inhibition,[16]; at 1.2 µM,6%
same,growth inhibition,[16]; at 3.7 µM,5%
same,growth inhibition,[16]; at 11.0 µM,12%
same,growth inhibition,[16]; at 33.0 µM,97% (active)
same,growth inhibition,[16]; at 100.0 µM,99% (active)
